Among all 370,000 compounds or so, about 4,700 (1.3%) were called active. This is one part of a sample in which actives are shown more often than they occur.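 The calls were made as follows: active = inhibition above the plate cutoff, the mean of all test compounds on that plate plus 3 SD (cut at about 35% in these data); inactive = the rest.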

The test can be described thus: small molecules binding CAG repeat RNA – biochemical, fluorescence, primary screen (AID 651821).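 Also: 0% = DMSO alone and 100% = 100 µM mitoxantrone as full dye displacement; higher means more dye released from RNA so lower well fluorescence.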 The conditions noted are these: r(CAG) RNA repeat, TO-PRO-1 dye displacement fluorescence; at 3 µM; stronger effect = higher value.
A word on the inhibition: it is the change of the read-out against control, counted positive when it falls. Regarding `CCOc1ccc(CC(=O)Nc2ccc(S(=O)(=O)Nc3cc(C)on3)cc2)cc1OCC`, the inhibition was 22.4% (inactive).

With `COC(=O)[C@]12C[C@H](CC(=O)NCc3ccccc3)C(=O)N(CCC3=CCCCC3)C1=C[C@H](C(C)C)O[C@@H]2C1CC1`, the inhibition was 3.49% (inactive).

For the compound `O=C(NCc1cccs1)C1CCCN(S(=O)(=O)c2ccc([N+](=O)[O-])cc2)C1` (configuration not stated), the inhibition is 1.56% (inactive).

Consider `O=c1ccc2c(-c3ccccc3S(=O)(=O)O)c3ccc(O)c(O)c3oc-2c1O`, for which the inhibition is 66.8% (active).

As for `CCCCN1C(=O)/C(=C2/C=CC=CN2C)SC1=S`, the inhibition is -1.7% (inactive).

As for `CSc1nsc(SCC(=O)Nc2cc(C(=O)O)ccc2C)n1`, the inhibition was 7.69% (inactive).

With `O=C(NCC1CCCO1)/C(=C/c1ccc(Cl)cc1)NC(=O)c1ccccc1` (configuration not stated), the inhibition was -2.17% (inactive).

For `COC(=O)[C@H](C(C)C)N(CCCc1cn(Cc2ccccc2)nn1)S(=O)(=O)c1ccc(F)cc1Br`, the inhibition was 2.97% (inactive).

For `Cc1nnc(NC(=O)Nc2ccc(Cl)c(Cl)c2)s1`, the inhibition is 41.7% (active).

As for `Cc1ccc(NC(=O)N2c3ccccc3SC2c2ccco2)c(C)c1` (configuration not stated), the inhibition is 5.91% (inactive).

With `Cc1ccc(S(=O)(=O)N2[C@@H](c3ccccc3F)C(C(=O)O)=CC[C@H]2c2ccc(Cl)cc2)cc1`, the inhibition was 60.2% (active).

`Cc1ccc(NC(=O)CSc2sc3c(O)cc(=O)[nH]c3c2C#N)cc1C`: the inhibition was 40.4% (active).

As for `O=C(CSc1nnc(-c2ccccn2)n1-c1ccc(Cl)cc1)Nc1ccccc1-c1ccccc1`, the inhibition was 8.25% (inactive).

Consider `COCCCNC(=O)C[C@H]1C[C@@]2(C(=O)OC)C(=C[C@H](C(C)(C)C)O[C@@H]2C)N(Cc2ccc(Cl)cc2Cl)C1=O`, for which the inhibition is 1.45% (inactive).

As to `O=C(C1=C(O)C(=O)N(c2ncccn2)C1c1cccs1)c1ccco1` (configuration not stated), the inhibition was -0.3% (inactive).

In the case of `CC(=O)C1(C(=O)Nc2nccs2)CC(c2ccccc2C(F)(F)F)=NO1` (configuration not stated), the inhibition was 2.46% (inactive).

Turning to `CCCCCCN1CCS(=O)(=O)N(Cc2ccc(C(F)(F)F)cc2)C(C(=O)OC)C1` (configuration not stated), the inhibition was 0.66% (inactive).

For the compound `Nc1[nH]c(=S)nc2nc(-c3ccccc3)c(-c3ccccc3)nc12`, the inhibition was 41.4% (active).

With `O=S(=O)(c1cccs1)N1CCCc2nc(-c3ccc(Br)cc3)ccc21`, the inhibition is 4.14% (inactive).

With `O=C(O)c1ccc(N=NN2CCOCC2)cc1`, the inhibition is 3% (inactive).

As to `CC(C)=CCCC1(C)C=Cc2c(ccc3c2[nH]c2cc(O)c(C)cc23)O1` (configuration not stated), the inhibition is 50.7% (active).

As for `COCCNC(=S)N(C)[C@H]1C[C@H]2c3[nH]c4ccccc4c3CCN2C[C@H]1[C@H](C)O`, the inhibition is 0.81% (inactive).

In the case of `COc1ccc(Cl)cc1C=CC=Nc1ccc(S(N)(=O)=O)cc1`, the inhibition is 14.6% (inactive).

With `O=S1(=O)c2c(cccc2N2CCCC2)O[C@H](COCc2ccccc2)CN1C1CC1`, the inhibition is 1.71% (inactive).

As for `O=C(CCCN1C(=O)c2cccc3cccc(c23)C1=O)N1CCN(Cc2ccc3c(c2)OCO3)CC1`, the inhibition was -5.35% (inactive).

`COC(=O)[C@]12C[C@H](CC(=O)NCCCN3CCCC3=O)C(=O)N(CCc3ccc(OC)c(OC)c3)C1=C[C@H](COCc1ccccc1)O[C@@H]2C`: the inhibition is 3.23% (inactive).

For the compound `Cc1ccc(C(=O)O)c(NC=O)c1OCc1ccccc1`, the inhibition was 0.76% (inactive).

For the compound `COC(=O)[C@]12C[C@H](CC(=O)NCCc3ccccc3OC)C(=O)N(Cc3ccccc3)C1=C[C@H](C(C)C)O[C@@H]2C1CC1`, the inhibition is 0.77% (inactive).

In the case of `COc1ccc(CNC(=O)COC(=O)C(CCSC)N2C(=O)c3ccccc3C2=O)cc1` (configuration not stated), the inhibition was 3.76% (inactive).

As to `N#CCC(=O)Nc1ccc(C(=O)OCC(=O)Nc2sc3c(c2C#N)CCCC3)cc1`, the inhibition was 37.6% (active).

With `CCOc1ccc(N(CC(=O)Nc2c(C)n(C)n(-c3ccccc3)c2=O)S(=O)(=O)c2ccc(Cl)s2)cc1`, the inhibition is 1.32% (inactive).

Consider `CSc1nnc(NC(=O)c2nc(S(=O)(=O)Cc3ccc(C)cc3)ncc2Cl)s1`, for which the inhibition is 42.9% (active).

Consider `O=C(COC(=O)c1ccc(NS(=O)(=O)c2cccs2)cc1O)Nc1ccc(F)cc1`, for which the inhibition was 43.1% (active).

With `COc1ccc(NC(=O)N(C)C[C@@H]2OCCCC[C@@H](C)Oc3ccc(NC(=O)NC4CCCCC4)cc3C(=O)N([C@H](C)CO)C[C@@H]2C)cc1`, the inhibition is 10% (inactive).

On to `Cc1ccc(C(=O)c2ccc(N3CCN(C)CC3)c([N+](=O)[O-])c2)cc1`, for which the inhibition is -0.77% (inactive).

Regarding `Cc1nc2cc(NC(=O)CSc3nc4c(C)cccc4cc3C#N)ccc2s1`, the inhibition was 2.03% (inactive).

`COc1ccc(CCNS(=O)(=O)c2ccc(Cl)s2)cc1OC`: the inhibition was -4.15% (inactive).

As for `Cc1nn2c(c1-c1ccccc1)N=C(c1ccco1)CC2c1ccccc1` (configuration not stated), the inhibition was 11.8% (inactive).

In the case of `O=C(COc1ccccc1Cl)Nc1ccc(C(=O)c2ccc(C(=O)O)cc2)cc1`, the inhibition was 41.2% (active).

Take `CC1=C(C(=O)N(C)C)C(c2ccccc2OC(F)F)NC(=O)N1` (configuration not stated): the inhibition is -5.88% (inactive).

Turning to `CCC(CC)C(=O)Nc1ccc(S(=O)(=O)Nc2nccs2)cc1`, the inhibition was 3.15% (inactive).

Turning to `Cc1ccccc1C(=O)N1CCC(C(=O)Oc2ccc(C#N)cc2)CC1`, the inhibition was -7.52% (inactive).

As for `COC(=O)c1sccc1NS(=O)(=O)c1ccc(F)cc1F`, the inhibition was 1.91% (inactive).

In the case of `O=C(NNc1c2ccccc2nc2ccccc12)c1cc2ccccc2cc1O`, the inhibition was 49.2% (active).

For `CCOC(=O)c1ccc(N/C(=N/S(=O)(=O)c2ccccc2)c2ccccc2)cc1`, the inhibition was 0.82% (inactive).

Consider `CCn1c(SCC(C)=O)nc2sc3c(c2c1=O)CCCC3`, for which the inhibition was 4.43% (inactive).

Take `COc1ccc(Cl)cc1NC(=O)COC(=O)C(CC(C)C)N1C(=O)C2CC=CCC2C1=O` (configuration not stated): the inhibition is -0.39% (inactive).

Turning to `O=C(COC(=O)c1cc([N+](=O)[O-])ccc1NCc1ccccc1)NC1CCCCC1`, the inhibition was -1.88% (inactive).

Consider `COc1cccc(CNC(=O)[C@H]2CCCN2C(=O)[C@H]2CCCN2C(=O)c2ccc(F)cc2)c1`, for which the inhibition is 0.66% (inactive).

Take `Cc1cccc(NS(=O)(=O)c2ccc(C)c(C(=O)NCC(c3ccccc3)N(C)C)c2)c1` (configuration not stated): the inhibition is -4.14% (inactive).

Take `O=C(Nc1ccc(S(=O)(=O)Nc2nccs2)cc1)c1cc(=O)[nH]c2ccccc12`: the inhibition was 25.9% (inactive).

As to `CCCCCCCCN1C(=O)[C@@H](CC(=O)N2CCN(C(=O)OCC)CC2)C[C@@]2(C(=O)OC)C1=C[C@H](C1CCCC1)O[C@@H]2C`, the inhibition was 5.15% (inactive).

In the case of `COc1cccc(CNC(=O)C2CCCN(c3nc4ccccc4o3)C2)c1OC` (configuration not stated), the inhibition was 4.36% (inactive).

As to `CCOC(=O)Cc1csc(SCC(=O)NC(C)C23CC4CC(CC(C4)C2)C3)n1` (configuration not stated), the inhibition is -11.4% (inactive).

Consider `CC1=CC2=NC(=O)/C(=C/c3coc4ccccc4c3=O)C(=N)N2O1`, for which the inhibition was -66.6% (inactive).

Regarding `O=C(CSc1nc2sc3c(c2c(=O)n1-c1ccccc1)CCCC3)NN=Cc1ccc(OCc2ccccc2)cc1`, the inhibition was 7.65% (inactive).

As to `CCCC(=O)N1CCC1(C)C(=O)NS(=O)(=O)c1ccc(Cl)cc1` (configuration not stated), the inhibition is 3.6% (inactive).

In the case of `COc1cccc(N2CCN(CC(=O)N(C)Cc3ccc(F)cc3)CC2)c1`, the inhibition was -1.77% (inactive).

With `COc1ccc(NC(=O)C(c2ccncc2)n2c(=O)c(-c3cc4ccccc4[nH]3)nc3ccccc32)cc1` (configuration not stated), the inhibition was 19.9% (inactive).

On to `CCOc1cc(/C=C2/N=C(c3ccc(C(C)(C)C)cc3)OC2=O)cc(Cl)c1OS(C)(=O)=O`, for which the inhibition is 67% (active).

For `COc1cc(C2C(C(=O)c3ccco3)=C(O)C(=O)N2c2cc(C)on2)ccc1OCc1ccccc1` (configuration not stated), the inhibition was 10.3% (inactive).

Consider `O=C(N1CCOCC1)N1CC[C@H]2[C@H](CCCN2Cc2ccc(F)cc2)C1`, for which the inhibition is -0.35% (inactive).

For `COC(=O)Cc1nnn2c1[C@H](C)[C@@H](OC)c1cc(Br)ccc1-2`, the inhibition is -0.28% (inactive).

Regarding `CC1(C)CC(=O)C=C(NCCN2CCNCC2)C1`, the inhibition is -4.08% (inactive).

Take `CN(C(=O)COC(=O)c1cc(-c2ccco2)nc2ccccc12)C1CCS(=O)(=O)C1` (configuration not stated): the inhibition is 42.3% (active).

Consider `O=C(CN1C(=O)NC(Cc2c[nH]c3ccccc23)C1=O)Nc1ccccc1C(F)(F)F` (configuration not stated), for which the inhibition was 2.5% (inactive).

On to `CC(=O)C1=C(C)N(Cc2ccccc2)C(=S)NC1c1cccc(Br)c1` (configuration not stated), for which the inhibition is 3.69% (inactive).

For the compound `Cc1c(C(C)c2ccccc2O)[nH]c2ccccc12` (configuration not stated), the inhibition was 4.84% (inactive).

Turning to `CC(C)(C)n1nc(C2CC2)c(Br)c1NC(=O)c1ccccc1F`, the inhibition was 2.68% (inactive).

`Cn1c(=O)c2ccccc2n(CC(=O)Nc2ccc3c(c2)OCCO3)c1=O`: the inhibition is -1.32% (inactive).

Consider `O=C(Nc1nncs1)c1cccc(S(=O)(=O)N2CCCCC2)c1`, for which the inhibition was 0.89% (inactive).

With `C[C@@H]1ON(C)[C@H]2C[C@H]3c4cc(N5CCOCC5)ccc4CCN3C[C@@H]12`, the inhibition is 0.67% (inactive).

`Fc1ccc2cnc(-c3ccccc3)cc2c1`: the inhibition is 2% (inactive).

For the compound `C=C1c2c(Cl)ccc(O)c2C(O)=C2C(=O)[C@]3(O)C(O)=C(C(N)=O)C(=O)[C@@H](N(C)C)[C@@H]3[C@@H](O)C12` (some centres not stated), the inhibition was 87.2% (active).

On to `CC(C)N1CCCCC(NC(=O)C(C)(C)C)C1=O` (configuration not stated), for which the inhibition was 0.73% (inactive).

As to `Cc1c(C)c2cc3c4c(oc3c(C)c2oc1=O)CCCC4`, the inhibition is 5.96% (inactive).

With `CC(=O)c1ccc(NC(=O)c2cc(-c3cccs3)on2)cc1`, the inhibition was -1.84% (inactive).

On to `CCCCCCc1cc2cc(-c3nnc(-c4cccc(OC)c4)o3)c(=O)oc2cc1O`, for which the inhibition was 0.83% (inactive).

Regarding `O=C(CSc1nnc(SCc2ccc(Cl)cc2)s1)N/N=C/c1ccccc1Cl`, the inhibition is 5.04% (inactive).

As for `COc1ccc(C(N)c2csc(NC(=O)Nc3cccc(C(F)(F)F)c3)n2)cc1` (configuration not stated), the inhibition is 49.1% (active).

Regarding `CSc1nsc(NC(=O)Nc2ccccc2)n1`, the inhibition is 38.9% (active).

Consider `CC(C)CNc1cccc2c1S(=O)(=O)N(Cc1cn(Cc3ccc(Cl)cc3)nn1)Cc1ccccc1O2`, for which the inhibition is 5.62% (inactive).

These data come from PubChem BioAssay AID651821 (The Scripps Research Institute Molecular Screening Center, 2012).
